From PMC4336329 (PLoS ONE, 2015)
The whole screen tested about 310,000 compounds, of which about 14,000 (4.5%) showed an effect of 50% or more. Effects have a minus sign here. Only a selection was taken, and strong results are over-represented in it overall.

Target: human ether-à-go-go-related gene (hERG) potassium channel (human, UniProt Q12809)
Assay: primary screen, population patch clamp on CHO cells stably expressing hERG; higher = less effect of the substance
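Note: peak tail current of the secondary pulse compared with the same well before compound.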

Sequence of human ether-à-go-go-related gene (hERG) potassium channel (Q12809 whole entry, looked up): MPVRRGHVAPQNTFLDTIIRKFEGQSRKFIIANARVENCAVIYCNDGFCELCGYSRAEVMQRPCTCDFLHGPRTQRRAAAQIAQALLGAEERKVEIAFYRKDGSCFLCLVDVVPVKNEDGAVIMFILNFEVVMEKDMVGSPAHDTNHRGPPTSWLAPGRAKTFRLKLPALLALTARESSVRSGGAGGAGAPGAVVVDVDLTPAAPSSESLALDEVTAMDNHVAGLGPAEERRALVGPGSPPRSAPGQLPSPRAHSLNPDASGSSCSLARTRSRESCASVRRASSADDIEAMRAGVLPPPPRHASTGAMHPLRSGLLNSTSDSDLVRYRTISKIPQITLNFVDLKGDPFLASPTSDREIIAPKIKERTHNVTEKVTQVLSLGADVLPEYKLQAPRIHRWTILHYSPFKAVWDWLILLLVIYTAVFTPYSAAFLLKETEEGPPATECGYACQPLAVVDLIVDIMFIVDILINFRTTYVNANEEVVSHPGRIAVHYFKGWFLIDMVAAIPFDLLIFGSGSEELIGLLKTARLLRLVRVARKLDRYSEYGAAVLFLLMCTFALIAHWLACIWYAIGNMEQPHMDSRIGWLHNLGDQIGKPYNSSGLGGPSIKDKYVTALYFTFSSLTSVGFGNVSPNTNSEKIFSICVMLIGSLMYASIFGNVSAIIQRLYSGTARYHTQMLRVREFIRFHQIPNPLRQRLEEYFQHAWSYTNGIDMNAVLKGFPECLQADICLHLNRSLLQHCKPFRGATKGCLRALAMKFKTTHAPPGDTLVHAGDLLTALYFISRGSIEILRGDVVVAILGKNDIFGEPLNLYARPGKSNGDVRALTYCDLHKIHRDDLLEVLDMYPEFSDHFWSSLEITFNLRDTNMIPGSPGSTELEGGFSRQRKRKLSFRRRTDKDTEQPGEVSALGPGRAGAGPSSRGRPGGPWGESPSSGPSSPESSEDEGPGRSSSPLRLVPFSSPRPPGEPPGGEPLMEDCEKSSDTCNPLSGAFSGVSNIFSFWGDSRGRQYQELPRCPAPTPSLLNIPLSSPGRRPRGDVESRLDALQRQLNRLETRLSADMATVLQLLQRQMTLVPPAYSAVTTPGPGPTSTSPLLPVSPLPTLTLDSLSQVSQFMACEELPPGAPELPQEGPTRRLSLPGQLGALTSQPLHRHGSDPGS

| Compound | hERG current change (%, negative = inhibition) at 10uM |
| --- | --- |
| CCN1C(=O)CC(c2ccco2)Sc2ccccc21 (centres unmarked) | -16.8% |
| Cc1nn(-c2ccccc2)c(C)c1/C=N/NC(=O)CSc1nnc(SCc2cccc3ccccc23)s1 | 6.33% |
| Cc1ccc(OCc2cc(C(=O)N3CCC(C(O)C(C)C)CC3)no2)cc1C (centres unmarked) | -23.1% |
| CC(=O)c1ccc(N2CCN(C(=S)NCCCN(C)C)CC2)cc1 | 2.47% |
| COc1cc(NC(=O)COC(=O)Cc2ccc(-c3ccccc3)cc2)cc(OC)c1 | 3.6% |
| COc1ccc(-c2nc(CSCC(=O)N3CCC(C(N)=O)CC3)c(C)o2)cc1OC | -0.184% |
| COc1ccc(N(C)C(=O)c2cn(CC(C)C)c(=O)c3cc(OC)c(OC)cc23)cc1 | 8.8% |
| CSc1cccc(NC(=O)N2CCN(C)CC2)c1 | -31.1% |
| CN1CCN(CCc2nc3cc(NC(=O)COc4ccccc4)ccc3n2C)CC1 | -32.6% |
| Cc1cc(C)cc(NC(=O)C(OC(=O)Cn2cnc3c2c(=O)n(C)c(=O)n3C)c2ccccc2)c1 (centres unmarked) | -69.7% |
| CCCc1nc(SCC(=O)Nc2cc(C)on2)c2c(=O)n(C)c(=O)n(C)c2n1 | -2.26% |
| CCOC(=O)c1cc(-c2ccccc2C)nn1CC1CC(c2ccc(OC)cc2)=NO1 (centres unmarked) | 3.54% |
| CC1(C)N(OCc2ccccc2)C(=O)C(=O)N(OCc2ccccc2)C1(C)C | -6.11% |
| COc1ccc(Cl)cc1NC(=O)CN(C)CC(=O)Nc1cc(OC)c(OC)c(OC)c1 | -8.72% |
| O=C(NCC1CCCO1)c1ccc(COc2ccc(F)cc2)o1 (centres unmarked) | -5.59% |
| Cn1c(=O)c2c(nc(CN3CCN(C(=O)c4ccco4)CC3)n2CCc2ccccc2)n(C)c1=O | -66.3% |
| N#Cc1cn(CC(=O)N2CCCC2)c2ccccc12 | 8.6% |
| CN(C)S(=O)(=O)Nc1cccc(Br)c1 | -14.2% |
| O=C(Nc1ccccc1N1CCCC1)c1ccc([N+](=O)[O-])cc1Cl | -21.5% |

| Compound | hERG current change (%, negative = inhibition) at 10uM |
| --- | --- |
| Cc1ccc(-n2nnnc2SCC(=O)NNC(=O)c2ccco2)cc1C | 24.3% |
| CCOC(=O)C1(CC2CCCCO2)CCN(C(=O)Nc2ccc(SC)cc2)CC1 (centres unmarked) | 2.65% |
| Cc1ccc(NC2CCCN(C(=O)c3cccc(-c4ncc[nH]4)c3)C2)cc1C (centres unmarked) | 3.23% |
| COCCn1c(CN(Cc2ccccc2)Cc2ccccc2)nc2c1c(=O)n(C)c(=O)n2C | -62.8% |
| COc1cc(-c2nc(CN3CCCCC3CCNC(C)=O)c(C)o2)ccc1F (centres unmarked) | -66.6% |
| C/C=C(\C)CN1CCC(Oc2cccc(C(=O)NCc3ccccn3)c2)CC1 | -4.59% |
| CCCCCOC(=O)C1=C(C)NC(=O)NC1c1ccc2c(c1)OCO2 (centres unmarked) | 6.41% |
| c1cn(CCCNc2ncnc3sc4c(c23)CCC4)cn1 | -37.5% |
| O=C(Cn1c(=O)cnc2ccccc21)NNC(=O)c1ccccc1Cl | 4.84% |
| COc1ccc2sc(N(CCN(C)C)C(=O)c3cc(Cl)sc3Cl)nc2c1.Cl | -0.167% |
| COc1ccccc1N1CCN(C2CCCN(C(=O)CCn3cncn3)C2)CC1 (centres unmarked) | 13% |
| CC(C)=CCN1CCN(Cc2cccc3nccnc23)CC1CCO (centres unmarked) | -8.42% |
| CCOC(=O)c1csc(NC(=O)CN2CCN(C)CC2)n1 | 19% |
| Clc1ccc(Cn2ncc3c(N4CCOCC4)ncnc32)cc1 | -16.2% |
| O=c1[nH][nH]cc1C=Nc1ccc(Oc2ccccc2)cc1 | 11.6% |
| O=C(C1CCN(C2CCN(Cc3ccc4c(c3)CCO4)CC2)CC1)N1CCCC1 | -43% |
| O=C(O)c1cccnc1SCc1ccccc1 | -1.22% |
| CCc1nc(SCC(=O)NCc2ccco2)c2c(=O)n(C)c(=O)n(C)c2n1 | -0.832% |
| Cc1ccc(Cn2c(=N)c(C(=O)NCC3CCCO3)cc3c(=O)n4cccc(C)c4nc32)cc1 (centres unmarked) | -81.5% |

| Compound | hERG current change (%, negative = inhibition) at 10uM |
| --- | --- |
| Cc1ccccc1-c1noc(N)c1C#N | 0.198% |
| C=C1C(=O)C=C2CN(C(=O)c3ccccc3)[C@@](Cc3ccc(F)cc3)(C(=O)OC)[C@@H]12 | -3.22% |
| CCOC(=O)c1c(NC(=O)CSc2ncccn2)sc2c1CC(C)(C)NC2(C)C | -55.9% |
| COc1ccc(C2c3ccc(O)cc3Oc3ncn4nc(-c5ccncc5)nc4c32)cc1OC (centres unmarked) | 5.39% |
| Cc1ccc2c(c1)NC(=O)C(CC(=O)NCCCN1CCCCC1)O2 (centres unmarked) | -0.113% |
| CS(=O)(=O)O.OC(CCN1CCCCC1)(c1ccccc1)c1ccccc1 | -36.2% |
| Cc1oc(-c2ccc(Cl)cc2)nc1CS(=O)CC(=O)NCCCN1CCCC(C)C1 (centres unmarked) | -36.8% |
| COc1cc(-c2ccc(NC(=O)NC3CC3)c(OC)c2)ccc1NC(=O)NC1CC1 | 27.9% |
| COc1cc(/C=C2\S/C(=N/S(=O)(=O)c3ccccc3)NC2=O)c([N+](=O)[O-])cc1OC | 4.25% |
| O=C(Cn1c(CN2CCCCC2)nc2ccccc2c1=O)NCc1ccco1 | -15.4% |
| COc1ccc(Cl)cc1-n1c(C)cc(C=O)c1C | 4.29% |
| O=C(CSc1nnc(COc2ccccc2)n1Cc1ccco1)c1ccc(F)cc1 | -21.1% |
| O=C(CNc1cccc(S(=O)(=O)N2CCCCCC2)c1)Nc1cccc([N+](=O)[O-])c1 | -71.9% |
| CCN(CC(=O)Nc1ccc(OC(F)F)cc1)C1CCCCC1 | -73.5% |
| COc1ccc(CCNCCC(=O)Nc2c(C)cc(C)cc2C)cc1OC.Cl | -13.8% |
| Cc1cccc(OCC(=O)NCCCNC(=O)c2ccc(C)nc2)c1 | 17.9% |
| CCCCCn1c(=O)c(C(=O)NCc2ccncc2)c(O)c2ccccc21 | -53.7% |
| CCCCCCCC[n+]1cccc2c3ccccc3ccc21.[I-] | -84.3% |
